Anesthetic bind – qHTS Assay for Identification of Novel General Anesthetics; Potency, µM (series often up to 77.5 µM), for inactives: at the top dose activity change, negative = displacement, hits mostly inhibitors; 350,000 compounds, 0.074% hits; apoferritin/1-aminoanthracene competitive binding, fluorescence; also: potency is read from the fitted curve at half-maximal effect; % is scaled to controls: 0 for no effect and ±100 for the full control effect; nearly all actives have a fitted effect of over 20% in size
Target sequence (P02791 2-175 limits assumed): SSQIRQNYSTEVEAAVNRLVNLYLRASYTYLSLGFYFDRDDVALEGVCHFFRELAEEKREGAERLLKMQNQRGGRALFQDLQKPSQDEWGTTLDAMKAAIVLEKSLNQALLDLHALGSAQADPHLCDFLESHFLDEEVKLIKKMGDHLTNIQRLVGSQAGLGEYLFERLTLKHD
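In PBS, apoferritin at 10 uM is loaded with 1-AMA from a 50% saturated solution. After 10 min of compound exposure at ambient temperature, reduced 535 nm fluorescence indicates probe displacement.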
pAkt inh – HTS Assay for Inhibitors of Akt Phophorylation: Primary Screen | Neuro2A IGF-stimulated pAkt S473 HTRF, 20 min; active compounds read low | activity change, % for hits at 50 µM | 360,000 compounds, 0.32% hits | AID 651550, 2012; in the data active = activity change below about -80%; inconclusive = mostly about -51% to -80%; also: % is scaled to controls: 0 for no effect and ±100 for the full control effect
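Neuro2A cells in DMEM with 0.5% FBS, overnight at 37 deg C, given compound at single 50 µM final, then IGF (6 nM final) for 20 min at 37 deg C. Lysed; phospho-Akt Ser473 by HTRF after 24 h, 665/615 ratio.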
CCT modulator – High-Throughput Screening for Modulators of Cytosolic Chaperonin Activity. purified chaperonin ATPase assay, HTRF ADP detection, 30 min. activity change, % (test concentration not listed), hits read low. 360,000 compounds, 0.3% hits. AID 651819, 2012; in the data active = activity change below about -30%; also: % is scaled to controls: 0 for no effect and ±100 for the full control effect
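First, chaperonin was dispensed at 40 nM or 20 nM final depending on batch activity. Next, compounds were pinned at 76 uM and ATP added at 10 uM. After 30 min at 37 °C, ADP detection reagents ran 30 min at ambient temperature.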
aSyn yeast inh – qHTS of alpha-syn Inhibitors; Yeast expressing alpha-synuclein, growth rescue, BacTiter-Glo, 24 h; Potency, µM (titrated, usually from 46.1 µM), without a hit: at the highest dose growth rescue (activation), hits mostly activators; 370,000 compounds, 0.14% hits; also: potency is read from the fitted curve at half-maximal effect; % of control where 0% means no effect; nearly all actives have a fitted effect of over 65% in size
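Rescue of yeast growth: cells expressing toxic alpha-synuclein, induced in galactose at OD600 0.02, incubated with compound 24 h at 30 C. ATP luminescence quantified growth; inhibitors of toxicity appear as activators.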
TDP-43 yeast inh – qHTS of TDP-43 Inhibitors. AID 652104, 2013. 410,000 compounds, 1.8% hits. TDP-43 expressing yeast growth rescue, BacTiter-Glo, 24 h. Potency, µM (doses to about 46.1 µM), for inactives: top-dose growth rescue (activation), most hits filed as activators; also: potency is read from the fitted curve at half-maximal effect; % of control where 0% means no effect; nearly all actives have a fitted effect of over 50% in size
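Yeast cells expressing TDP-43 under galactose induction are exposed to compounds for 24 hr at 30 deg C. BacTiter-Glo luminescence measures growth, so protective compounds score as activators.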
Mito fusion act – qHTS Assay for Small Molecule Inhibitors of Mitochondrial Division or Activators of Mitochondrial Fusion | S. cerevisiae fusion-defective mutant growth rescue, CellTiterGlo 48 h | Potency, µM (series often up to 46.1 µM), without a hit: at the top dose growth rescue (activation), actives largely listed as activators | 320,000 compounds, 0.23% hits; also: potency is read from the fitted curve at half-maximal effect; % of control where 0% means no effect; nearly all actives have a fitted effect of over 45% in size
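S. cerevisiae fusion-defective temperature-sensitive mutants (e.g. fzo1-1, mgm1-5) grown 48 h at 37C in YPEG (ethanol/glycerol non-fermentable) medium with 23 nl compound per well; growth rescue read as CellTiterGlo luminescence.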
* = called active by the depositor; i = inactive; ? = inconclusive; · = no result given; [ ] = remark or other dose. An excerpt weighted towards active compounds, which were near 2.5% of everything screened. Unless noted, calls follow the shape of the dose curve; as a rule, active = well fitted curve in the direction sought with a large enough effect; inconclusive = small, poorly fitted or top-dose-only effect, or another doubt; inactive = no such curve, though single readings can be large; an effect the other way counts as inactive or inconclusive.

SMILES	Anesthetic bind	pAkt inh	CCT modulator	aSyn yeast inh	TDP-43 yeast inh	Mito fusion act
Cc1cccnc1Nc1nc(-c2ccc(O)cc2O)cs1	?	i	0	?	22µM*	7%
CCc1ccc(C(C(=O)NC(C)(C)CC)N(Cc2ccco2)C(=O)Cn2nnc3ccccc32)cc1 (centres undefined)	-3%	i	1	3%	0%	3%
CCNC(=O)n1nccc1C(C)Oc1cccc(C(F)(F)F)c1 (centres undefined)	?	i	-2	-8%	16µM*	0%
Nc1ncnc2nc(-c3ccccc3)[nH]c12	·	i	0	-9%	17%	·
CCn1cc2nc(SCC(=O)Nc3ccc(C)cc3)n(Cc3ccc(C)cc3)c(=O)c2n1	-7%	·	·	·	8%	·
COC(=O)C1CCN(C(=O)COc2ccc(Cl)cc2)CC1	6%	i	-1	3%	1%	0%
O=C(Nc1ccc2c(c1)OCO2)c1cc(C2CCCN(C(=O)CCc3ccccc3)C2)on1 (centres undefined)	·	i	-2	-4%	22µM*	·
COc1ccc(CCNC(=O)CCn2cccc2)cc1OC	-13%	-101%*	1	0%	10%	1%
O=S(=O)(NC1c2cccc3cccc(c23)C1Sc1ncccn1)c1ccccc1 (centres undefined)	-5%	i	-1	9%	22µM*	?
O=C(Nc1ccc2ccccc2c1)c1nc(S(=O)(=O)Cc2ccccc2F)ncc1Cl	·	·	·	-44%	·	·
COc1cccc(CNS(=O)(=O)c2cc(Br)ccc2Br)c1	·	i	2	?	18µM*	·
CC(=O)c1ccc(N2CCN(c3ncnc4c3nc3n4CCCC3)CC2)cc1	-4%	·	·	·	0%	·
COc1cccc(NC(=O)c2ccc3snnc3c2)c1	-4%	-113%*	-1	-15%	16%	7%
O=[N+]([O-])c1ccccc1OCCOc1ccccc1[N+](=O)[O-]	11%	i	-3	-4%	17%	1%
Cn1c(/C(C#N)=C/c2ccccc2Br)nc2ccccc21	-9%	·	·	·	11µM*	·
Cc1ccc(N(Cc2cc3ccc(C)cc3[nH]c2=O)C(=O)c2ccco2)c(C)c1	-7%	i	-29	5%	4%	5%
COc1ccc(N2CCN(CC(=O)Nc3nc4c(s3)CC(C)CC4)CC2)cc1 (centres undefined)	-16%	-120%*	1	5%	?	5%
COc1cc(OC)c2c(c1)C(=O)OC2c1cc(OC)c(OC)cc1C (centres undefined)	·	·	·	-10%	·	·
C(=Nc1ccc(/C=C/c2ccnc3ccccc23)cc1)c1ccc2c(c1)OCO2	·	·	·	-4%	·	·
Cc1cccn2c(=O)c(C(=O)NCCc3ccc(S(N)(=O)=O)cc3)c(O)nc12	-1%	·	·	·	-2%	·
COc1ccc(-c2csc(C(O)c3ccc(F)c(OC)c3)n2)cn1 (centres undefined)	·	i	-1	19%	35µM*	·
COc1ccc(C(=O)N(Cc2ccccc2)Cc2ccc(OC)c(COc3ccc(NC(C)=O)cc3)c2)cc1	·	·	·	5%	·	·
O=C(NCC1CCCO1)C(c1cccs1)N(Cc1ccccc1)C(=O)c1ccc(-c2ccccc2)[nH]1 (centres undefined)	-14%	i	-1	4%	16µM*	1%
CS(=O)(=O)c1ccc(NC(=O)COc2ccccc2C(=O)Nc2ccccc2)cc1	·	·	·	-6%	·	·
c1ccc(Oc2ncnc3ccccc23)cc1	·	i	2	0%	2%	·
SMILES	Anesthetic bind	pAkt inh	CCT modulator	aSyn yeast inh	TDP-43 yeast inh	Mito fusion act
O=C(CCc1nc2cccnc2n1Cc1cccs1)Nc1cccc(Cl)c1	-8%	·	·	·	?	·
CCOC(=O)CNC(=O)CNC(=O)c1ccc(OC)cc1	-6%	-108%*	-2	-3%	4%	4%
N#Cc1cnc(SCC(=O)c2ccccc2)nc1N	-16%	i	-1	0%	21%	-6%
Cc1ccc(Cl)cc1N1CCN(C(=O)CCS(=O)(=O)c2cccc3nonc23)CC1	-1%	i	-3	?	-9%	14µM*
COc1ccc2nc(-c3ccccc3)[nH]c(=O)c2c1	·	i	-2	0%	?	·
COc1ccc(Cl)cc1NC(=O)[C@H]1O[C@@H]2OC(C)(C)O[C@@H]2[C@H]2OC(C)(C)O[C@H]21	-6%	·	·	·	-5%	·
CNc1nc(-c2ccccc2)c(-c2ccccc2)s1	·	·	·	-1%	·	·
COc1cccc(-c2cnc3c(NC(C)=O)cc(-c4ccc(C(=O)NC5CC5)cc4)cn23)c1	·	i	-35*	7%	10%	·
Cn1nc(C(=O)NCc2ccc(F)cc2)c2c1-c1ccccc1SC2	73%	·	·	·	18µM*	·
Cc1cc(C)c(S(=O)(=O)NCc2ccc3c(c2)OCO3)c(C)c1	-19%	i	1	2%	18µM*	9%
Cc1[nH]c2ccccc2c1N=Nc1cccc(C(=O)O)c1	-7%	i	0	-59%	18µM*	1%
COC(=O)CCCC(=O)Nc1ccc(Cl)c(Cl)c1	-16%	i	-1	-4%	10µM*	-6%
CCN(CC)S(=O)(=O)c1ccc(C(=O)N2CC(=O)Nc3ccc(F)cc3C2c2ccccc2)cc1 (centres undefined)	-6%	·	·	·	6%	·
Cc1c(C(=O)Nc2ccc3c(c2)OCCO3)sc2ncnc(N3CCCCC3C)c12 (centres undefined)	-9%	i	-1	5%	16µM*	11µM*
Cc1cc(C)cc(NC(=O)C2C3C=CC4(O3)C2C(=O)N(CCCN2CCCC2)C4C(=O)NC2CCCC(C)C2C)c1 (centres undefined)	2%	i	-1	0%	-1%	38%
Cc1cccn2c(=O)c3cc(C(=O)N4CCCCC4)sc3nc12	13%	i	-4	-1%	11µM*	15%
CCCCOC(=O)Nc1ccc(S(=O)(=O)Nc2ccc([N+](=O)[O-])cc2)cc1	-9%	i	0	-2%	-15%	9%
Cc1cc(N/N=C/c2ccc([N+](=O)[O-])o2)nc2ccccc12	-16%	i	0	0%	13µM*	3%
CCOC(=O)CCN1C(=O)[C@@H]2[C@H]3C(=CC[C@H]2C1=O)C(=O)[C@H]1O[C@H]1[C@H]3O	-1%[15.3 µM]	·	·	·	·	·
COc1ccccc1CNc1cc(-c2cccc(NS(C)(=O)=O)c2)ncn1	-4%	·	·	·	·	·
C=C1C(=O)[C@]23C[C@H]1CC[C@H]2[C@]1(C)[C@@H](OC(C)=O)CC[C@@](C)(C(=O)O)[C@H]1C[C@@H]3O	·	i	-1	?	11µM*	·
CC(C)(C)c1ccc(Oc2ccc(N)cn2)cc1	-19%	i	2	28%	20µM*	6%

Screens from PubChem.
